In all, about 33,000 sequences were measured (“E-score (-0.5 to 0.5)”: median about -0.013, highest 2% from about 0.3 on). Shown is part of a subset that was picked to be rich in the highest values.
molecular target: T1, Msn1 (UniProt P22148); test: PBM E-score (8-mer binding enrichment) (E-score (-0.5 to 0.5)); higher = stronger / more preferred TF binding; conditions: protein concentration: 200 nM; construct: GST-full length
T1 sequence: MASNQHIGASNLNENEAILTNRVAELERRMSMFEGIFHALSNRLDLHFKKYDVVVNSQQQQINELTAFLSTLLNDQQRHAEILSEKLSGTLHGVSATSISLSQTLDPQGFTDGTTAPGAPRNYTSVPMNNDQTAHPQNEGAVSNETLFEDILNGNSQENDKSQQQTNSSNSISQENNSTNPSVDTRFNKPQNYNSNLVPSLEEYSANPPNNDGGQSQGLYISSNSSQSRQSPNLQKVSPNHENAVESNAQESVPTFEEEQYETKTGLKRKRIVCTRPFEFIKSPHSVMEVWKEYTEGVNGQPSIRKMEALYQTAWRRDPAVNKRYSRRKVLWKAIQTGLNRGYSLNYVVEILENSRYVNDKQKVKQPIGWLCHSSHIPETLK
Method in brief: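 Universal all-10-mer Agilent arrays, fresh or stripped once, were converted to double-stranded form by primer extension. GST-tagged yeast transcription factors from PURExpress in vitro transcription/translation, full-length or DNA-binding domain only, were applied at about 100-200 nM and detected with fluorescent anti-GST. After masliner normalisation, the Universal PBM Analysis Suite scored each ungapped eight-base word together with its reverse complement by E-score.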

Row | Sequence | PBM E-score
1 | GCACATAA | -0.0366
2 | CGTGTTAA | -0.00332
3 | GAGACATC | 0.265
4 | ATCGCAAC | -0.0713
5 | AGTTGTCG | 0.168
6 | ATGAGTGA | 0.12
7 | TAGCAAAA | 0.124
8 | GTATGTCA | 0.35
9 | TCCGAGAA | 0.346
10 | ACGGGAGG | -0.268
11 | GCGGACAC | 0.162
12 | CCCTCGAA | -0.0781
13 | AGTGAGGA | -0.0425
14 | AAAGATAA | 0.14
15 | ACTTGTAT | 0.145
16 | GATGGACA | 0.443
17 | CATGTCCC | 0.459
18 | CCAATAGC | -0.0522
19 | AACATTCA | -0.0503
20 | ACGTCATA | 0.235
21 | ATACATAT | 0.264
22 | GCAAATAC | 0.0266
23 | CCGGCCGA | 0.106
24 | AGGTACAA | 0.394
25 | ACGTCCGA | -0.00037
26 | CTACTAGA | -0.0895

Row | Sequence | PBM E-score
27 | AAAATGCT | 0.0679
28 | CCCCAGCC | -0.271
29 | CACAGACC | 0.0741
30 | GGTCTAAA | -0.0883
31 | ATTGTCGC | 0.344
32 | AAAGGACG | 0.032
33 | TCACAAAA | 0.119
34 | TACAGGAA | 0.0582
35 | CATGTGTC | 0.298
36 | AGGACGAT | -0.0393
37 | GGATCATA | -0.0918
38 | AGAGATCG | -0.0703
39 | AATTTTGT | 0.34
40 | AACGGACG | 0.0165
41 | GCGGGCAC | -0.0424
42 | AATTTGAC | 0.194
43 | AGGTCCAC | -0.067
44 | AAAATTGT | 0.357
45 | CGGGACCA | -0.152
46 | ATCACCTA | 0.0704
47 | AGAAATGG | -0.076
48 | CCGAGACC | -0.0572
49 | CAGGTCTC | -0.00322
50 | GACGACAA | 0.299
51 | CCAGGGAC | 0.0428
52 | AAGGATTG | 0.191

Row | Sequence | PBM E-score
53 | GAGATCAC | -0.035
54 | CTCTCCCC | -0.213
55 | TCAGTTCA | -0.039
56 | TCGACAGA | -0.101
57 | CACTTGTA | 0.157
58 | GGCCAAAA | 0.00072
59 | GAGTGGCC | -0.224
60 | CCGACAAA | 0.42
61 | ATATGGAC | 0.356
62 | CTTGGACA | 0.44
63 | ATAGACAA | 0.41
64 | CTCCGGAA | 0.0926
65 | CCATTTCA | -0.106
66 | ATTCGAAA | 0.0661
67 | CAGAAATA | 0.0248
68 | AGAGGTCG | -0.105
69 | GGAGGGCC | -0.273
70 | AGACAAAG | 0.364
71 | CTTGAGAC | 0.0475
72 | ACAAGGAG | 0.0113
73 | TCCTCTAA | -0.0667
74 | CTCTGTAC | 0.0138
75 | ATAAAATA | 0.183
76 | AAGGGGAC | 0.101
77 | CCAAATAG | -0.0591
78 | ACTTTGTG | 0.0353

Row | Sequence | PBM E-score
79 | CGTACATA | 0.296
80 | CCCCAATC | -0.222
81 | CTCGGATA | 0.157
82 | GAGGACAA | 0.466
83 | GCTTTCGA | -0.175
84 | AAATTGTC | 0.449
85 | GGACATAA | 0.477
86 | TGTGCGAA | -0.0498
87 | AGCAGTTG | -0.0796
88 | AAGGCCAA | -0.2
89 | TCCGACAA | 0.372
90 | AGACATCT | 0.29
91 | CATATTAA | 0.32
92 | AATTGGAT | 0.157
93 | CGACCCCA | -0.177
94 | GATGGACC | 0.0221
95 | CGACAACA | 0.204
96 | GAAATACC | -0.0126
97 | AGCCCTGC | -0.252
98 | GATATGTA | 0.12
99 | AAGACATC | 0.281
100 | CCGACCCC | -0.354
101 | GTCCAAAC | 0.175
102 | TCACGACA | 0.322
103 | TCGACGAA | 0.118
104 | AAGACAGG | 0.0873

Row | Sequence | PBM E-score
105 | GGACATCC | 0.475
106 | AGGGCCTC | -0.236
107 | GGGAAAAA | 0.185
108 | CATATTAG | 0.193
109 | CCTATGTA | -0.0586
110 | CGCGGGCC | -0.105
111 | ATGTGTCG | 0.194
112 | GAGGACCA | -0.184
113 | GCGGAGCC | -0.139
114 | TCGGACAA | 0.457
115 | TACGGACA | 0.44
116 | ATCCGAAC | -0.00081
117 | GACAGGAC | 0.17
118 | GCCTTTCA | -0.179
119 | CTGGAAGC | -0.225
120 | AGCCTTCC | -0.323
121 | TATGTGAA | -0.121
122 | CGCGGTGC | -0.123
123 | GTTAGACA | 0.33
124 | CAAGTCCC | 0.148
125 | AAATTAAT | 0.199
126 | CAGAACAC | -0.0663

From the supplement of paper PMC3334620
